Test results: PubChem BioAssay AID1628 (Sanford-Burnham Center for Chemical Genomics, 2009)
Hit rate of the full screen: of about 190,000 compounds, about 930 (0.49%) were called active. This is one part of the list. Entries with a potency or affinity are not part of this list. Values without a mark were called inactive.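 How the source made its calls: active means z-score of insulin promoter reporter brightness in nuclei below -3 at 5 µM, with at least 500 cells counted; inconclusive means wells with under 500 cells, flagged as toxic or sparse; inactive means the rest.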

Test: decrease of insulin promoter-GFP reporter – imaging, high-content screening, mouse beta cells (AID 1628)
Settings: MIN6 insulin promoter GFP reporter, at 5 µM, hits give low values

Structure (SMILES)	z-score
c1ccc2nc(-c3ccc4c(c3)OCO4)ccc2c1	-0.48
COc1cc(N2CCCC2)c(OC)cc1/C=C1/NC(=S)NC1=O	17.8
N#C/C(=C/c1ccc(N2CCCCCC2)o1)c1cccc(F)c1	15.9
CN1/C(=C\C(=O)C[n+]2ccc3ccccc3c2)C(C)(C)c2ccccc21	-4.73 (active)
O=C(COC(=O)c1ccco1)Nc1ccc2c(c1)OCCO2	0.45
CNc1nc2c(c(=O)n(C)c(=O)n2C)n1Cc1ccccc1	-5.04 (active)
O=S1(=O)N=C(N(CCO)/N=C/c2ccncc2)c2ccccc21	2.42
CCN1/C(=C/c2cc[n+](CCCS(=O)(=O)[O-])c3ccccc23)Sc2ccccc21	6.08
CC1(C)CC(N2CCCC2)=CC(=[N+]2CCCCCC2)C1	-4.54 (active)
c1ccc2c3c([nH]c2c1)C1(CCCCC1)NCC3	-0.6
Cc1ccc(C(C#N)c2ccc(C(=O)c3ccc(F)cc3)cc2)cc1 (stereo not given)	-4.77 (active)
C/C(N)=C(/C#N)C(=O)CSc1nnnn1-c1ccc(C)cc1C	-3.38 (active)
C/C(=N/Nc1nc(-c2ccccc2)cc(-c2ccccc2)n1)c1ccc(N)cc1	-3.67 (active)
CCOC(=O)Cc1csc(SCC(=O)Nc2cccc(C#N)c2)n1	1.27
Cc1ccccc1NCC(=O)N/N=C/c1c[nH]c2ccccc12	4.05
COC(CNC(=O)CSCc1nc(-c2ccc(SC)cc2)oc1C)OC	2.32
CCCSc1nc2sc3c(c2c(=O)[nH]1)CCN(Cc1ccccc1)C3	7.3
CCOC(=O)CSC1=C(C#N)C(c2ccc(C)s2)CC(=O)N1 (stereo not given)	-3.15 (active)
C=C(C)Cn1c(=S)[nH]c2ccccc2c1=O	-6.61 (active)
Cc1cc(N/N=C/c2ccc([N+](=O)[O-])o2)nc2ccccc12	8.56
C/C(=N\Nc1ccc([N+](=O)[O-])cc1)c1cc2ccccc2o1	5.52
N/C(=N\OC(=O)C1CCCCC1)c1cccc([N+](=O)[O-])c1	3.01
Cc1ccc(/C=N/NC(=O)NC2CCCCC2)o1	-4.13 (active)
CC1=NNC(=O)C1CCC(=O)N/N=C/c1ccc(C)cc1 (stereo not given)	3.3
CC(C)(C)NC(=S)N/N=C\c1ccc(-c2ccc([N+](=O)[O-])cc2)o1	14.4

Structure (SMILES)	z-score
CS(=O)c1nc(-c2ccc(Br)cc2)cc(-c2ccccc2)c1C#N (stereo not given)	-4.24 (active)
COCCn1c(C)cc(C(=O)CSc2ncnc3sc4c(c23)CCC4)c1C	-8.03 (active)
Cc1cc(N2CCCC2)ccc1/C=C1/C(=O)N(C)C(=S)N1C	3.32
Cc1ccc(OCCN2CCN(C(=O)CCC(=O)Nc3nnc(C)s3)CC2)cc1	0.99
Cn1c(SCC(=O)NNC(=O)Cc2ccccc2)nnc1-c1ccc(Cl)cc1	-3.49 (active)
CCc1ccc(C(O)(c2ccccc2OC)C(CN2CCOCC2)c2ccccc2)cc1 (stereo not given)	-3.08 (active)
COCCNC(=O)/C(=C/c1ccccc1Cl)c1ccccc1	-5.46 (active)
Cn1c(=O)c(NC2CCCCC2)c2c3c(cccc31)C(=O)c1ccccc1-2	16.9
CCN1CC=C2C(C1)C(c1ccc(Cl)s1)C(C#N)=C(N)C2(C#N)C#N (stereo not given)	15.5
Cc1ccn2c(NC3CCCCC3)c(C)nc2c1	3.89
N#C/C(=C\N1CCN(Cc2ccc3c(c2)OCO3)CC1)c1nc2ccccc2s1	3.92
CCOC(=O)CC1C(=O)NCCN1c1nc2ccc(C)cn2c(=O)c1/C=C1\SC(=S)N(CC(C)C)C1=O (stereo not given)	10.8
CCn1c(CN2CCCCCC2=O)nnc1SCc1cnc(-c2ccccc2)s1	-3.13 (active)
CCOc1ccc(C2C(C(=O)O)c3ccccc3C(=O)N2CCN2CCOCC2)cc1 (stereo not given)	4.94
CC(C)(C)NS(=O)(=O)c1ccc(CCC(=O)NCc2ccc3c(c2)OCO3)cc1	0.89
COc1ccc(NC(=S)N(CCCN2CCC(C)CC2)Cc2cccs2)cc1	1.67
COc1ccc(S(=O)(=O)NCc2ccncc2)cc1OC	-3.36 (active)
COc1ccc(OC)c(C2=Nn3c(nnc3C3CCCCC3)SC2)c1	-6.49 (active)
O=C(Nc1ccc(S(=O)(=O)N2CCCCC2)cc1)c1ccncc1	-3.68 (active)
N#Cc1ccc(CSc2nnc(NC(=O)c3ccc4ncsc4c3)s2)cc1	4.4
CC1CCCc2sc3nc(NCc4ccco4)n4ncnc4c3c21 (stereo not given)	-3.54 (active)
CCOc1ccc(C(=O)O)cn1	0.1
COc1ccc(-c2n(Cc3ccccc3)c3ccccc3[n+]2Cc2ccccc2)cc1	-8.43 (active)
CCCCN1C(=O)/C(=C/C=C2/CC(C)(C)CN2C)SC1=S	16.2
COc1ccccc1NS(=O)(=O)c1cc([N+](=O)[O-])ccc1N/N=C/c1sc(N2CCOCC2)nc1-c1ccccc1	4.89
